Measurements: PubChem BioAssay AID1662 (Broad Institute, 2009)
Screen size: about 300,000 compounds; about 4,000 (1.3%) were called active.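 Rule for the calls: active = mean replicate score, as percent of positive control median, at least 50; inconclusive = mean below 50 but one replicate at or above 50; inactive = mean and every replicate below 50.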 What follows is part of a selection rich in actives, with near analogues and random picks from the rest.

Experiment: kanamycin survival loss of SKKanGAS strain – BacTiter-Glo luminescence, streptokinase expression inhibitor project, primary screen (AID 1662);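 note: strain carries kanamycin resistance gene driven by streptokinase promoter and grows in 40 µg/ml kanamycin; loss of luminescence reflects streptokinase promoter inhibition or plain growth inhibition; 0% = median of DMSO wells and 100% = positive control at its reference dose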
Conditions: S. pyogenes SKKanGAS, kanamycin growth, 6 h, at 7.5 µM, stronger effect = higher value

SMILES | inhibition
COc1ccccc1C(=O)NCCC(=O)NN1C(=O)NC2(CCCCC2)C1=O | -9.03% (inactive)
COc1cc(C(=O)NCC(=O)N2CC=C(c3ccccc3)CC2)cc(OC)c1OC | 9.79% (inactive)
CN(c1ccccc1)S(=O)(=O)c1cc(C(=O)Nc2nc3ccccc3[nH]2)ccc1Cl | 58.3% (active)
COc1cc(/C=C2\CCCc3c2nc2ccccc2c3C(=O)O)cc(Cl)c1O | 15.8% (inactive)
c1ccc(-c2cc3c(NCC4COc5ccccc5O4)ncnc3s2)cc1 (configuration not stated) | 74.2% (active)
CCCCN=C1C([N+](=O)[O-])=CC=C2C1=NC1(CCCCC1)N2O | 2.56% (inactive)
Cc1ccc(-n2[nH]c(C)c(/C=N/N3C(=O)c4cccc5cccc(c45)C3=O)c2=O)cc1 | 8.48% (inactive)
O=C(NCCC1CCCCN1S(=O)(=O)c1ccc(Cl)cc1)C(=O)NCc1ccco1 (configuration not stated) | -16.2% (inactive)
Cc1ccc(Oc2nc(-c3ccccn3)nc3ccccc23)cc1 | 76.2% (active)
Oc1cccc(/C=N/Nc2ccc(Cl)nn2)c1O | -9.25% (inactive)
O=C(c1cccc(F)c1)N1CCN(c2ccc([N+](=O)[O-])c3cccnc23)CC1 | -4.2% (inactive)
CCN(CC)S(=O)(=O)c1ccc(N(C)Cc2ccc(C(F)(F)F)cc2)nc1 | -5.95% (inactive)
CSc1ccc(CNC(=O)c2ccc(NC(=O)C3=CSCCO3)cc2)cc1 | -10.5% (inactive)
O=c1c2cc(Br)ccc2nc(-c2cccc(Cl)c2)n1O | 78.4% (active)
CNC(=O)c1nnn(-c2ccccc2)c1C(=O)NC | 3% (inactive)
COc1cccc(N(C(=O)c2snc(C(N)=O)c2N)C(C(=O)NCC2CCCO2)c2c[nH]c3ccccc23)c1 (configuration not stated) | 3.94% (inactive)
COc1ccc2c(c1)CC[C@@H]1[C@@H]2CC[C@]2(C)C(=O)CC[C@@H]12 | -7.32% (inactive)
CCOc1ccccc1NC(=O)C12CC3CC(C1)CC(c1ccc(C)cc1)(C3)C2 | 20.1% (inactive)
COc1ccc(Nc2ncnc3sc(-c4ccccc4)cc23)c(OC)c1 | 17.7% (inactive)
OCc1ccc(-c2ccccc2)c(-c2ccccc2)c1 | -11.9% (inactive)
Oc1c(Cl)cc(Cl)c(Cl)c1Cc1c(O)c(Cl)cc(Cl)c1Cl | 109% (active)
CCOc1cc(-c2cc(-c3ccc(OC)cc3)nc(N)c2C#N)ccc1O | 30.5% (inactive)
COc1ccc(OCC(=O)NCCS(=O)(=O)N2CCN(c3ccc(F)cc3)CC2)cc1 | -2.54% (inactive)

SMILES | inhibition
O=C(NNC(=S)NC(=O)c1cn(-c2ccccc2)nc1-c1ccccc1)c1ccncc1 | 99.7% (active)
O=C(c1ccccc1)N1N=C(c2ccccc2O)CC1c1ccc(Br)cc1 (configuration not stated) | 18.1% (inactive)
Cc1ccc(C(=O)NC(=S)Nc2ccccc2C)cc1 | -6.14% (inactive)
CCCCC(NS(=O)(=O)c1ccc(C)cc1)C(=O)Oc1ccc2c3c(c(=O)oc2c1)CCC3 (configuration not stated) | 8.5% (inactive)
CC1CN(S(=O)(=O)c2cccc(C(F)(F)F)c2)CN1C(=O)N1CCOCC1 (configuration not stated) | 0.316% (inactive)
Cc1ccc(CN2CCC(N3CCC(C(=O)NCC4CCCO4)CC3)CC2)o1 (configuration not stated) | 4.3% (inactive)
CC(=O)N/C(=N/c1nc(C)cc(C)n1)Nc1ccc(F)cc1F | -6.21% (inactive)
CCOC(=O)c1cnc(-n2nc(C)cc2C)nc1NNc1cc(C)nc(-c2ccccc2)n1 | 101% (active)
CCc1ccc(N(CC(=O)NCc2cccnc2)S(=O)(=O)c2ccccc2)cc1 | -18.2% (inactive)
CCCCc1nc(NCc2ccccc2)c(C#N)c2c1CCCC2 | 60% (active)
CCCCCCSc1nsc(N)n1 | 5.66% (inactive)
Cn1sc(NC(=O)c2ccccc2)nc1=O | 1.73% (inactive)
O=C(C1CCCO1)N(c1ccc(F)cc1)C1C=CS(=O)(=O)C1 (configuration not stated) | -0.303% (inactive)
CC(C)(C)N1C(=O)[C@H]2[C@@H](c3ccc(Br)cc3)N3C(=O)N(c4cccc(Cl)c4)C(=O)[C@@]3(C)[C@H]2C1=O | -0.18% (inactive)
Nc1nc(SCC(=O)NNc2c(Cl)cc(Cl)cc2Cl)n[nH]1 | 7.52% (inactive)
COc1ccc(N=Nc2c(-c3ccc(OC)cc3)[nH]oc2=O)cc1 | 6.47% (inactive)
CS(=O)(=O)c1ccc(Cl)c(NC(=O)Nc2ccccc2)c1 | -0.376% (inactive)
Cc1ccc(CS(=O)(=O)c2ncc(Cl)c(C(=O)Nc3nnc(C)s3)n2)cc1 | 2.36% (inactive)
CCCCCCCCCCCCC(NC(C)=O)(C(=O)OCC)C(=O)OCC | 61.2% (active)
CC(=O)NC(=S)Nc1ccc(NC(=S)NC(=O)c2ccc([N+](=O)[O-])cc2)cc1 | 60.3% (active)
S=C1Nc2cc(Cl)ccc2Sc2ccccc21 | 3.58% (inactive)
CC1(C)C2CCC1(CS(=O)(=O)NCCc1c[nH]c3ccccc13)C(=O)C2 (configuration not stated) | -7.05% (inactive)
COc1cc(OC)c(OC)cc1CN1CCN(C(=O)c2cccc3ccccc23)CC1 | -1.09% (inactive)

SMILES | inhibition
CN1CCN(C2Cc3ccc(Cl)cc3Sc3ccc(F)cc32)CC1 (configuration not stated) | 68.7% (active)
CN(CCc1ccccn1)S(=O)(=O)c1ccc2c3c(cccc13)C(=O)N2 | -0.86% (inactive)
CCN(CC(=O)Nc1cc(Cl)ccc1C)C(=O)CN1C(=O)NC2(CCCC2)C1=O | 9.28% (inactive)
Cc1cc2c(c(=O)n1C)C(C(C)C)C(C#N)=C(N)O2 (configuration not stated) | -0.711% (inactive)
CCn1c(N)c(Br)c(=O)[nH]c1=O | 0.526% (inactive)
O=C(OCc1ccc(-c2ccccc2)cc1)c1cccc(O)c1 | 54.9% (active)
O=C(Nc1ccc(-c2csc(Nc3cccc(C(F)(F)F)c3)n2)cc1)c1cccc(C(F)(F)F)c1 | 98.6% (active)
C=CC1=C(C(=O)O)N2C(=O)[C@@H](NC(=O)/C(=N/OCC(=O)O)c3csc(N)n3)[C@H]2SC1 | 109% (active)
CCc1ccc2c(c1)C1(NN=C(c3ccccc3)S1)C(=O)N2 (configuration not stated) | 96.7% (active)
COc1ccc(CCNC(=O)COC(=O)Cc2cc(OC)c(OC)c(OC)c2)cc1 | 1.27% (inactive)
CNC(=S)NNC(=O)c1ccc(N(C)C)cc1 | -13.5% (inactive)
O=C(CC1CCCCC1)Nc1c2c(nn1-c1ccc(F)cc1)CS(=O)(=O)C2 | -9.45% (inactive)
COc1ccc(-n2cnnc2SCC(=O)Nc2cccc([N+](=O)[O-])c2)cc1 | -8.4% (inactive)
O=C(COC(=O)CNS(=O)(=O)c1ccc(F)c(F)c1F)NC1CCCC1 | 2.52% (inactive)
CCNC(=O)c1cnn(-c2ccccc2)c1-c1ccccc1 | -2.93% (inactive)
CCCN(CCC)c1c([N+](=O)[O-])c(=O)oc2ccccc12 | -5.31% (inactive)
Cc1occc(=O)c1OCc1c(Cl)cccc1Cl | 1.59% (inactive)
COc1ccccc1CCC(=O)NNC(=O)c1ccncc1 | -5.32% (inactive)
CCc1noc(C)c1C(=O)Nc1nc2ccc(OC)cc2s1 | -6.51% (inactive)
COc1cc(/C=N/Nc2nn3cnnc3c3ccccc23)cc(OC)c1OC | -2.2% (inactive)
CCCC(=O)NC(Nc1ccccc1OC)C(Cl)(Cl)Cl (configuration not stated) | 1.6% (inactive)
O=C(c1cccs1)N(Cc1cc2ccccc2[nH]c1=O)CC1CCCO1 (configuration not stated) | -2.88% (inactive)
Cc1ccc(-n2ncc3c2CC(C)(C)CC3NC(=O)Cc2c(C)noc2C)cc1 (configuration not stated) | -4.1% (inactive)

SMILES | inhibition
CCOC(=O)CSc1nnc(NC(=O)C2CC(=O)N(c3ccc(F)cc3)C2)s1 (configuration not stated) | 39.8% (inactive)
COc1ccc(Cc2nc(-c3ccccn3)no2)cc1OC | 29.5% (inactive)
COc1cc2c(cc1NC(=O)COC(=O)/C=C/c1ccccc1)oc1ccccc12 | -12.9% (inactive)
COc1ccc(-c2cn[nH]c2-c2ccc(OC)cc2)cc1 | 75.3% (active)
Cc1nc(NNC(=O)c2ccccc2)cc(-c2ccccc2)n1 | -2.12% (inactive)
Cc1ccnc2nc(C(=O)Nc3nnc(-c4ccccc4)o3)nn12 | 1.08% (inactive)
Cc1ccc(C)c(N2CCN(C(=O)CCCCn3c(=O)[nH]c4ccccc4c3=O)CC2)c1 | 10.5% (inactive)
Oc1ccc(CN2CCN(c3ncccn3)CC2)cc1 | -0.583% (inactive)
Cc1ccc(C(=O)Nc2nc(N)n(-c3ccccc3)n2)cc1 | 5.73% (inactive)
O=S(=O)(Nc1ccc(-c2ccc(N3CCOCC3)nn2)cc1)c1cc(Cl)ccc1Cl | 18.8% (inactive)
Cc1nnc(SCC2=C(C(=O)O)N3C(=O)C(NC(=O)Cn4nc(C)c(Cl)c4C)C3SC2)s1 (configuration not stated) | 88.3% (active)
CSc1nc2ccc(NC(=O)c3c(F)cccc3F)cc2s1 | -1.79% (inactive)
Cc1cc(C)c2c(=O)[nH]c(SCC(=O)Nc3ccc(Br)cc3)nc2n1 | 30% (inactive)
COC(=O)c1ccc(COc2ccc(/C=C/C(=O)c3ccc(OC)c(CSCC(=O)O)c3)cc2OC)cc1 | -12.5% (inactive)
O=C(Nc1cc(C(F)(F)F)ccc1Cl)C(=O)N1CCCCC1 | -4.87% (inactive)
CSc1ccc(CN(C)CC(=O)NCc2ccc(F)cc2)cc1 | -18.5% (inactive)
Cc1ccc(/C=C/C(=O)Nc2ccc([N+](=O)[O-])c(NC(=O)/C=C/c3ccc(C)o3)c2)o1 | 6.98% (inactive)
CCCc1ccc(OCCNC(=O)c2ccco2)cc1 | -5.79% (inactive)
O=[N+]([O-])c1ccc(NCCCO)c(C(F)(F)F)c1 | 0.29% (inactive)
NC(=O)c1ccc(NC(=O)COC(=O)c2c3c(nc4ccccc24)/C(=C\c2ccc4c(c2)OCO4)CCC3)cc1 | 64% (active)
C[C@H]1CC[C@]2(O[C@@H](CCO)C[C@@H](O)[C@@H]2O)O1 | -3.21% (inactive)
CCOC(=O)c1c(-c2ccccc2)oc2cc(Br)c(O)cc12 | 12.5% (inactive)
CC1(C)c2[nH]c3ccccc3c2C[C@H]2C(=O)N(N)CC(=O)N21 | 1.39% (inactive)
